In PubChem BioAssay AID743364 (National Center for Advancing Translational Sciences (NCATS), 2014):
Activity calls are given as the source filed them. Calls follow the shape of the dose curve; as a rule, active = well fitted curve in the direction sought with a large enough effect; inactive = no such curve, though single readings can be large or run the other way.

assay: qHTS profiling of inhibitors of Plasmodium falciparum (3D7) proliferation (acoustic dispense); conditions: P. falciparum 3D7 in erythrocytes, SYBR Green, 72 h; series mostly up to 49.8 µM
From the text: Plasmodium falciparum is a virulent malarial parasite that kills 1-2 million people worldwide each year. Transmitted by mosquitoes, the sporozoite form of the parasite enters the blood stream to infect hepatocytes, where they become merozoites that infect red blood cells (erythrocytes). Within erythrocytes, merozoites begin a […] cycle of growth and division, after which the parasite is released to infect new red blood cells. Gametocytes, which form within erythrocytes as well, circulate in the bloodstream and are ingested by the mosquito, thereby completing the life cycle. To profile malarial isolates for differential chemical responses and to identify inhibitors of malarial growth, an assay that measures P. falciparum growth and replication within erythrocytes was employed. This assay uses a DNA binding fluorescent dye (SYBR Green) to detect parasite DNA following cell lysis. Because mature erythrocytes lack DNA, only Plasmodium-derived DNA is detected.
The SYBR Green viability assay was adapted from a method described previously (Plouffe et al., 2008). For screening 3 ul culture medium was dispensed into 1536 well black clear bottom plates (Aurora Biotechnologies) using a Multidrop Combi (Thermo Fisher Scientific Inc.), 23 nL of compounds in DMSO were added by an acoustic dispenser (EDC Biosystems), and 5 ul of erythrocytes infected with P. falciparum (0.3% parasitemia, 2.5% hematocrit final concentration) were added. The plates were incubated at 37 C in a humidified incubator in 5% CO2 for 72 h, and 2 ul lysis buffer (20 mM Tris HCl, 10 mM EDTA, 0.16% saponin, 1.6% triton X, 10X SYBR Green I supplied as 10,000X […] by Invitrogen) was added to each well. The plates were mixed for 25 sec with gentle shaking and incubated overnight at room temperature in the dark. The following morning, fluorescence intensity at 485(14) nm excitation and 535(25) nm emission wavelengths was measured on an EnVision (Perkin Elmer) plate reader. Plate reads were normalized relative to the control inhibitor (0.29 uM artemisinin) and vehicle (DMSO) wells present on each plate and then corrected by an algorithm using vehicle-only control plates at the beginning and end of the compound plate stack.

outcome, inactive:
CC[C@H]1CN2CCc3cc(OC)c(OC)cc3[C@H]2C[C@@H]1C[C@@H]1NCCc2cc(OC)c(OC)cc21
Nc1cccc(-c2csc(NC(=O)CCCCCCC(=O)NO)n2)c1
C[C@H]1[C@@H](OC(=O)CCC(=O)O)O[C@@H]2O[C@@]3(C)CC[C@@H]4[C@H](C)CC[C@@H]1[C@@]24OO3
O=C(Nc1cn[nH]c1-c1nc2ccc(CN3CCOCC3)cc2[nH]1)NC1CC1
Cn1cc(CNCC2CCN(c3ncc(C(=O)NO)cn3)CC2)c2ccccc21
C=C[C@@H]1CN2CCC1C[C@@H]2C(O)c1ccnc2ccc(OC)cc12 (stereo not given in full)
COC(=O)[C@]12CCC(C)(C)C[C@@H]1[C@@H]1C(=O)C=C3[C@@]4(C)C=C(C#N)C(=O)C(C)(C)[C@@H]4CC[C@@]3(C)[C@]1(C)CC2
CCNC(=O)c1noc(-c2cc(C(C)C)c(O)cc2O)c1-c1ccc(CN2CCOCC2)cc1
NC(=NCCCCCCN=C(N)N=C(N)Nc1ccc(Cl)cc1)N=C(N)Nc1ccc(Cl)cc1
CN[C@@H]1C[C@H]2O[C@@](C)([C@H]1OC)n1c3ccccc3c3c4c(c5c6ccccc6n2c5c31)C(=O)N[C@H]4O
O=C1c2ccccc2-[n+]2ccc3c([nH]c4ccccc43)c21
CO[C@H]1C=CO[C@@]2(C)Oc3c(C)c(O)c4c(O)c(c(C=NN5CCN(C)CC5)c(O)c4c3C2=O)NC(=O)C(C)=CC=C[C@H](C)[C@H](O)[C@@H](C)[C@@H](O)[C@@H](C)[C@H](OC(C)=O)[C@H]1C
CS(=O)(=O)CCNCc1ccc(-c2ccc3ncnc(Nc4ccc(OCc5cccc(F)c5)c(Cl)c4)c3c2)o1
Cn1cc(C2=C(c3c4n(c5ccccc35)CCC(CN)C4)C(=O)NC2=O)c2ccccc21 (stereo not given)
O=C1NC(=O)C(=Cc2ccc3nccc(-c4ccncc4)c3c2)S1
FC(F)c1nc2ccccc2n1-c1nc(N2CCOCC2)nc(N2CCOCC2)n1
COc1ccc2cc3[n+](cc2c1OC)CCc1cc2c(cc1-3)OCO2
O[C@H](c1cc(C(F)(F)F)nc2c(C(F)(F)F)cccc12)[C@H]1CCCCN1
CCc1cc(Nc2nccc(-c3c(-c4ccc(OC)c(C(=O)Nc5c(F)cccc5F)c4)nc4ccccn34)n2)c(OC)cc1N1CCC(N2CCN(S(C)(=O)=O)CC2)CC1
Cc1[nH]c2ccccc2c1CCNCc1ccc(C=CC(=O)NO)cc1
CN([C@@H](Cc1ccc(OS(=O)(=O)c2cccc3cnccc23)cc1)C(=O)N1CCN(c2ccccc2)CC1)S(=O)(=O)c1cccc2cnccc12
Cn1c2ccccc2c2c3c(c4c5ccccc5n(CCC#N)c4c21)CNC3=O
CC=C1C2C=C(C)CC1(N)c1ccc(=O)[nH]c1C2 (stereo not given)
Nc1ccc(-c2ccc3ncc4ccc(=O)n(-c5cccc(C(F)(F)F)c5)c4c3c2)cn1
CC[C@H]1OC(=O)[C@H](C)[C@@H](O[C@H]2C[C@@](C)(OC)[C@@H](O)[C@H](C)O2)[C@H](C)[C@@H](O[C@@H]2O[C@H](C)C[C@H](N(C)C)[C@@H]2O)[C@](C)(O)C[C@@H](C)CN(C)[C@H](C)[C@@H](O)[C@]1(C)O
CC1(CN2CCC(n3c(=O)[nH]c4ccccc43)CC2)OCc2ccccc2-n2cccc21 (stereo not given)
COc1cc(NCc2ccc3nc(N)nc(N)c3c2C)cc(OC)c1OC
C[C@@H]1CCC2[C@@H](C)[C@@H](O)O[C@@H]3O[C@@]4(C)CC[C@@H]1[C@@]23OO4 (stereo not given in full)
CC[C@@]1(O)C[C@H](O[C@H]2C[C@H](N(C)C)[C@H](O[C@H]3C[C@H](O)[C@H](O[C@H]4CCC(=O)[C@H](C)O4)[C@H](C)O3)[C@H](C)O2)c2c(cc3c(c2O)C(=O)c2c(O)cccc2C3=O)[C@@H]1C(=O)OC
CC(C)C[C@H](NC(=O)[C@H](CCc1ccccc1)NC(=O)CN1CCOCC1)C(=O)N[C@@H](Cc1ccccc1)C(=O)N[C@@H](CC(C)C)C(=O)[C@@]1(C)CO1
CC(C)[C@H](C(=O)Nc1ccc(C(=O)NO)cc1)c1ccccc1
COc1cc(C)c2c(Oc3cccc(C(F)(F)F)c3)c(OC)cc(NCCCC(C)N)c2n1 (stereo not given)
CCCCN(CCCC)CC(O)c1cc(Cl)cc2c1-c1ccc(Cl)cc1C2=Cc1ccc(Cl)cc1 (stereo not given)
COCCn1c2c([n+](Cc3cnccn3)c1C)C(=O)c1ccccc1C2=O
C[C@H]1Cc2c([nH]c3cc(Cl)c(F)cc23)[C@@]2(N1)C(=O)Nc1ccc(Cl)cc12
COc1cc2nc(N3CCCN(C)CC3)nc(NC3CCN(Cc4ccccc4)CC3)c2cc1OC
CCOC(=O)[C@H](CCc1ccccc1)N[C@H]1CS[C@H](c2cccs2)CN(CC(=O)O)C1=O
COc1ccc(-c2ccc3ncc4c(c3c2)n(-c2ccc(N3CCNCC3)c(C(F)(F)F)c2)c(=O)n4C)cn1
COC(=O)c1ccc2c(C(=Nc3ccc(N(C)C(=O)CN4CCN(C)CC4)cc3)c3ccccc3)c(O)[nH]c2c1

Activity change, inactive:
CCCCCCOC(=O)C1(O)CC2OC1(C)n1c3ccccc3c3c4c(c5c6ccccc6n2c5c31)C(=O)NC4 (stereo not given) 34.6% [at 1.88 µM]
